Screening results deposited in PubChem BioAssay by National Center for Advancing Translational Sciences (NCATS).
ATXN viability: cell viability loss in ATXN counter-screen | S2 cells (HEK-293 line with an ATXN2-luciferase reporter) viability, CellTiter-Fluor protease fluorescence, 24 h | Potency, µM (doses to about 56.7 µM), actives largely listed as cytotoxic | 400,000 compounds, 0.49% hits | AID 651635; note: nearly all actives have a fitted effect of over 40% in size
TDP1 cell CPT: growth inhibition of DT40 Tdp1-/-;hTDP1 cells with camptothecin (screen for TDP1 inhibitors); 420,000 compounds, 12% hits; Potency, µM (highest dose often 46.2 µM), for inactives: top-dose activity change, negative = growth inhibition, hits mostly inhibitors; chicken DT40 Tdp1-/-;hTDP1 cells + 20 nM CPT, ATP luminescence, 48 h; AID 686979; note: % is set by controls: 0 for no effect and ±100 for the full control effect; nearly all actives have a fitted effect of over 55% in size
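Chicken DT40 Tdp1-/- cells stably complemented with human TDP1 were seeded at 400 cells/well in medium containing 20 nM camptothecin, exposed to pin-transferred compounds, and grown at 37 °C for at least 48 hr. Viability was read as ATP luminescence.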
DT40 TDP1 no CPT: qHTS for Inhibitors of human tyrosyl-DNA phosphodiesterase 1 (TDP1): qHTS in cells in absence of CPT. DT40 Tdp1-/- hTDP1 cells, no CPT, ATP luminescence, 48 h. Potency, µM (top dose mostly 46.2 µM), inactives show at the top dose activity change, negative = growth inhibition, most hits filed as inhibitors. 420,000 compounds, 15% hits; note: % is set by controls: 0 for no effect and ±100 for the full control effect; nearly all actives have a fitted effect of over 55% in size
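A cellular qHTS used chicken DT40 cells lacking endogenous Tdp1 but carrying stably transfected human TDP1. Compounds were applied without camptothecin, and cell growth kinetics were judged by ATP-dependent luminescence after ≥48 hr.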
ATXN2 expr inh: ATXN2 expression inhibition; HEK-293 ATXN2-luciferase reporter, luminescence, 24 h; Potency, µM (doses to about 57 µM), for the others: at the top dose activity change, negative = inhibition, most hits filed as inhibitors; 360,000 compounds, 0.72% hits; AID 1745845; note: % is set by controls: 0 for no effect and ±100 for the full control effect; nearly all actives have a fitted effect of over 55% in size
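ATXN2-luciferase reporter cells (luciferase flanked by upstream and downstream ATXN2 gene portions) were treated 24 h at 37 °C with compounds at up to 57 uM. SteadyGlo luminescence gave expression; GF-AFC fluorescence gave viability.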
HepG2 tox: kills HepG2 cells in TGF-b inhibitor counter-screen. 410,000 compounds, 0.76% hits. Potency, µM (series often up to 46.1 µM), for the others: at the top dose activity change, negative = cytotoxicity, usual class: cytotoxic. HepG2 CAGA-GFP viability, ATP luminescence, 18 h. AID 588856
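CellTiter-Glo luminescence gave cytotoxicity after 18 hours at 37 degrees C. The cells were HepG2 CAGA-GFP in 1% FBS DMEM, stimulated with 500 pg/mL TGF-beta after compound addition. %Activity was normalised to no-cell wells (complete cell-killing) and DMSO (no toxicity), and curves were fitted and classified.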
TGFb SMAD3 inh: inhibitors of TGF-b signaling; AID 588855; 410,000 compounds, 1.2% hits; HepG2 CAGA-GFP TGF-b/SMAD3 reporter, GFP fluorescence, 18 h; TGF-beta stimulated, 500 pg/mL final; Potency, µM (series often up to 46.1 µM), inactives show at the highest dose activity, negative = inhibition, actives largely listed as inhibitors; note: % is set by controls: 0 for no effect and ±100 for the full control effect; nearly all actives have a fitted effect of over 65% in size
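HEPG2 CAGA-GFP, 1000 cells/well; 2 h settle, 37 C; cpd via pin tool; TGF-b 500 pg/mL final; 18 h, 37 C; GFP imaging ex488/em500-530; %Activity normalised to -TGF-b and +DMSO controls; CRC fit, curve class.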
The depositor's hits bear a star; i = inactive; ? = inconclusive; / = no result given; ! = not confirmed by another sample; [ ] = dose if it differs, or a comment. An excerpt weighted towards active compounds, which were near 17% of everything screened. Calls come from the whole dose curve; as a rule, active = well fitted curve in the direction sought with a large enough effect; inconclusive = small, poorly fitted or top-dose-only effect, or another doubt; inactive = no such curve, though single readings can be large; an effect the other way counts as inactive or inconclusive. Potency is the fitted concentration of half-maximal effect.

SMILES | ATXN viability | TDP1 cell CPT | DT40 TDP1 no CPT | ATXN2 expr inh | HepG2 tox | TGFb SMAD3 inh
COC[C@@H]1CCCN1[C@@H]1CS(=O)(=O)N[C@H]1COCc1ccccc1 | i | -9% | -26% | 16% | 0% | -21%
Cc1ccc(C(=O)CSc2nnc(N)s2)c(C)c1 | i | 2% | 2% | 26% | -4% | 4%
CCOC(=O)c1nc(NCc2cccc(OC)c2)c2ccccc2n1 | i | ? | 16µM* | / | -5% | ?
Cc1cccc(NC(=O)CSc2nc3ccc(NC(=O)CCc4ccccc4)cc3s2)c1 | i | ? | ? | -8% | -10% | -8%
CC(=O)c1ccc(N2CCN(C(=O)c3ccc4c(c3)OCO4)CC2)cc1 | i | ? | ? | 4% | -4% | -1%
Cc1ccc(C(=O)OCC(=O)Nc2sccc2C(N)=O)cc1NC(=O)c1ccco1 | i | ? | 6.5µM* | 1% | 1% | 6%
COc1ccc(S(=O)(=O)c2cn(Cc3ccccc3)c3cc(F)c(F)cc3c2=O)cc1 | i | 15µM* | ? | -11% | -27% | 1%
CC(C)CC(NC(=O)OC(C)(C)C)c1cn([C@@H](CCC(=O)OC(C)(C)C)C(=O)N2CCN(C(=O)OC(C)(C)C)CC2)nn1 (stereo not given in full) | i | 16µM* | 16µM* | 13% | -1% | 1%
CN(CCCNC(=O)Cn1c(=O)c2cccn2c2ccccc21)Cc1ccccc1 | i | -11% | 5% | -12% | -33% | 1%
Cc1ccc(S(=O)(=O)N2CCCCC2)cc1NC(=O)c1ccc2ccccc2n1 | i | 1% | -18% | 0% | -7% | -5%
CC(=O)c1ccc(NC(=O)c2nc(-c3ccc(Cl)cc3)n3c2CCCCC3)cc1 | i | ? | ? | 9% | -1% | -1%
Cc1ccc(Nc2c(-c3c[nH]c4ccccc34)nc3ccccn23)cc1 | ? | 13µM* | 21µM* | ? | -45% | -11%
CCOc1ccc(NS(=O)(=O)c2ccc(C(=O)NCc3ccncc3)cc2)cc1 | i | ? | 13µM* | 7% | 0% | 7%
COC(=O)c1cnc(N2CCN(c3ccc(F)cc3)CC2)c2ccccc12 | / | ? | ? | / | 3% | -1%
O=C(NC1CCCC1)c1cc(-c2cccc(Cl)c2)on1 | i | 10% | -27% | 66% | -3% | -9%
CC1(C)COC(c2ccc(F)c([N+](=O)[O-])c2)=N1 | ? | 16µM* | 16µM* | 19% | -4% | -24%
Cc1cccc(NC(=O)CSc2nc3ccccc3c3nc(CCc4c(C)n[nH]c4C)nn23)c1 | 16µM* | 16µM* | 13µM* | 32µM*! | -11% | ?
Cc1ccc(S(=O)(=O)N2CCC(C(=O)OCCOc3cccc(C)c3)CC2)cc1 | ? | -4% | 1% | -23% | 0% | 13%
CCOC(=O)Cc1ccc(NC(=O)c2ccccc2Br)cc1 | i | 1% | -1% | / | 1% | -7%
